What all share (assay): DAPPL (digital affinity profiling via proximity ligation, sequencing); 10 mM Tris-HCl pH 7.5, 50 mM NaCl, 1 mM DTT, 4% glycerol, room temperature, 30 min; GST-TFs on glutathione beads, 16-mer random dsDNA library, 0.1% formaldehyde crosslink after washing; high values mean tight binding
What all share (settings): protein: recombinant; tags: N-terminal GST; dsDNA, one strand shown

One assay concerns the target T1, FLI1 (Homo sapiens, UniProt Q01543 1-452).
T1 sequence: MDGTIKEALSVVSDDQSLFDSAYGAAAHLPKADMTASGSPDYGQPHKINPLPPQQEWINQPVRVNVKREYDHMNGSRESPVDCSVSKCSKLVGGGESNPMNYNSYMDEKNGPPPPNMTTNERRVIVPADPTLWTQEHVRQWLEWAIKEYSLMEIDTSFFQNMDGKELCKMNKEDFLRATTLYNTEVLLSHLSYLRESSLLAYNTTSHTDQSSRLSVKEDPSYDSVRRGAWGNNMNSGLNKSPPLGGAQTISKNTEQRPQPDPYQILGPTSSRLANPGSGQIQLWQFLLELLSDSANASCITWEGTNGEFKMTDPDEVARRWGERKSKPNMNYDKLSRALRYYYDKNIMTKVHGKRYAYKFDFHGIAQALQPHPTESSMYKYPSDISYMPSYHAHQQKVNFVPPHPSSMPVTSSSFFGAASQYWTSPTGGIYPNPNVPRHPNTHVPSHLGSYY
Put shortly: (§1)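 Beads coated with glutathione captured GST-fused human transcription factors that had been expressed in yeast, and the factors were then given DNA barcodes and pooled with a tag-only sample. The pools were incubated with 200 nmole of a random double-stranded 16-mer DNA library in Tris/NaCl/DTT/glycerol buffer for 30 min at room temperature, washed, crosslinked with 0.1% formaldehyde and proximity-ligated with BsaI/T4 ligase at 37 °C for 1 h. PCR amplification and Illumina NextSeq500 sequencing came last. Binding signal is each hexamer's read frequency for a factor divided by its frequency for the tag-only sample.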

Another assay concerns the target T2, ELK1 (Homo sapiens, UniProt P19419 1-428).
T2 sequence: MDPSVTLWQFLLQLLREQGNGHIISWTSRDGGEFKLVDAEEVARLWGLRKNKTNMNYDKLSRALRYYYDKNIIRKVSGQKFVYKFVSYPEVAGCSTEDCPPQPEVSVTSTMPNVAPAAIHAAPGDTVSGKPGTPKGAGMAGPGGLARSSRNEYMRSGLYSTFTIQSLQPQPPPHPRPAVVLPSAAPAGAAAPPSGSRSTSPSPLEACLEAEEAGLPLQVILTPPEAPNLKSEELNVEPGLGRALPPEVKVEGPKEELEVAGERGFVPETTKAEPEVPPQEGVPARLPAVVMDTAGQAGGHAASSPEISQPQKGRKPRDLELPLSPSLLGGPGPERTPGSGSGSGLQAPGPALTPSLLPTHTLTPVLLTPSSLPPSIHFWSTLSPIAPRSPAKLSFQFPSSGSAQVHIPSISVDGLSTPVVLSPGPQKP
The procedure, abridged:
as §1

The target of another assay is T3, GABPA (Homo sapiens, UniProt Q06546 1-454).
T3 sequence: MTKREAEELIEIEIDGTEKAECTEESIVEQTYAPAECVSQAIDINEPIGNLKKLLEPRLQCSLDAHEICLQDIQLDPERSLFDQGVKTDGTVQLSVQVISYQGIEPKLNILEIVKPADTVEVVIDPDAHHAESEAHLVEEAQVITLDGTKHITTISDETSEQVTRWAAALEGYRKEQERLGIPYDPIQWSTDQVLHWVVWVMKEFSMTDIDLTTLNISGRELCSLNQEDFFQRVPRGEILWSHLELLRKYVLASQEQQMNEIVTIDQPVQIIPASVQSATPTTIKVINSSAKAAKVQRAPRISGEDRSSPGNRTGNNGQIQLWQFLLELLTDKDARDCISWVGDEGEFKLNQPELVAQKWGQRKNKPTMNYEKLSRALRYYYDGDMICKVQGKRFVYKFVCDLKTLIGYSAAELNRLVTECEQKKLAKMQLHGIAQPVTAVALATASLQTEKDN
The procedure, abridged:
as §1

Another assay concerns the target T4, ERG (Homo sapiens, UniProt P11308 1-479).
T4 sequence: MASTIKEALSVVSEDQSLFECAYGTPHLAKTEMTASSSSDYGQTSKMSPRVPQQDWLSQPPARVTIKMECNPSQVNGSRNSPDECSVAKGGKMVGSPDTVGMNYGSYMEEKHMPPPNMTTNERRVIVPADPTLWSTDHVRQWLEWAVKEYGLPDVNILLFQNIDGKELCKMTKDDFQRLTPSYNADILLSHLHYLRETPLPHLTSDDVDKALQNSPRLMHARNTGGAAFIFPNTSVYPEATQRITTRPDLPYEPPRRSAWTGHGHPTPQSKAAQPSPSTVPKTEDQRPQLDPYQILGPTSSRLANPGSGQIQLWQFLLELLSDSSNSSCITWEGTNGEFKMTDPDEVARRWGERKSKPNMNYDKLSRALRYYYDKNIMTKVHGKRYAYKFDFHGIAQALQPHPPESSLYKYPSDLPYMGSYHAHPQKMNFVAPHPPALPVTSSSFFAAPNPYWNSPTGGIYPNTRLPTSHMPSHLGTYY
Put shortly:
as §1

The target in another assay is ELF1 (Homo sapiens, UniProt P32519 1-619). Put shortly: as §1
The next assay deals with T5, EHF (Homo sapiens, UniProt Q9NZC4 1-300).
T5 sequence: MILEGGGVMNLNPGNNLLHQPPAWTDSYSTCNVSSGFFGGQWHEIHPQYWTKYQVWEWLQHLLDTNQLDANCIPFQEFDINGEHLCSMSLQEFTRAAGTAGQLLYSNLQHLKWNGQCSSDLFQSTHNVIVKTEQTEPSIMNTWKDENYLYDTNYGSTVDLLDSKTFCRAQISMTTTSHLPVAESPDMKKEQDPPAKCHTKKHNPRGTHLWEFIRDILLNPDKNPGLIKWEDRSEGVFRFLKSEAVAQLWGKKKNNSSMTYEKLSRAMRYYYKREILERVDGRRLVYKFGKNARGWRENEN
Put shortly:
as §1

Another assay concerns the target SPI1 (Homo sapiens, UniProt P17947 1-270). The procedure, abridged: as §1
A further assay has as its target SPIB (Homo sapiens, UniProt Q01892 1-262). Put shortly: as §1
In a further assay the target is T6, ELK3 (Homo sapiens, UniProt P41970 1-407).
T6 sequence: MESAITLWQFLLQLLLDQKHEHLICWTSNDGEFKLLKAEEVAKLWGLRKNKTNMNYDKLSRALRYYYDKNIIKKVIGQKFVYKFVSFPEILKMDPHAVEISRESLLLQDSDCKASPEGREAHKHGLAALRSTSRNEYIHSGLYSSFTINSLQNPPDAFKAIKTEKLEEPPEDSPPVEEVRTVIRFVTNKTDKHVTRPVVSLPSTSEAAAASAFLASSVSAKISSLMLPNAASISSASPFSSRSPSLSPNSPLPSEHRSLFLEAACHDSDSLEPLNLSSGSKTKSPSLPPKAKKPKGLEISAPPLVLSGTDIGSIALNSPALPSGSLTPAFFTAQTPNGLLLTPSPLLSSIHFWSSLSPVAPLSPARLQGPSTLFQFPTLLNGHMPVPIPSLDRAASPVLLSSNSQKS
The procedure, abridged: as §1

The target in another assay is T7, FEV (Homo sapiens, UniProt Q99581 1-238).
T7 sequence: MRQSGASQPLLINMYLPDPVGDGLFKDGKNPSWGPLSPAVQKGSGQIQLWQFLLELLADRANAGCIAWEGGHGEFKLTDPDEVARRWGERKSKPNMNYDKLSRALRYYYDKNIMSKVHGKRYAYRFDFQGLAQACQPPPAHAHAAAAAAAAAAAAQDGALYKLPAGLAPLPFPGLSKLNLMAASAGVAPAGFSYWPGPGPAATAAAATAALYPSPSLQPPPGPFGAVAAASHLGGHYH
Put shortly:
as §1

The next assay addresses ETV5 (Homo sapiens, UniProt P41161 1-510). Put shortly: as §1
A further assay has as its target ELF4 (Homo sapiens, UniProt Q99607 1-663). The procedure, abridged:
as §1

The next assay addresses ETV1 (Homo sapiens, UniProt P50549 1-477). The procedure, abridged:
as §1

For another assay, the target named is T8, ERF (Homo sapiens, UniProt P50548 1-548).
T8 sequence: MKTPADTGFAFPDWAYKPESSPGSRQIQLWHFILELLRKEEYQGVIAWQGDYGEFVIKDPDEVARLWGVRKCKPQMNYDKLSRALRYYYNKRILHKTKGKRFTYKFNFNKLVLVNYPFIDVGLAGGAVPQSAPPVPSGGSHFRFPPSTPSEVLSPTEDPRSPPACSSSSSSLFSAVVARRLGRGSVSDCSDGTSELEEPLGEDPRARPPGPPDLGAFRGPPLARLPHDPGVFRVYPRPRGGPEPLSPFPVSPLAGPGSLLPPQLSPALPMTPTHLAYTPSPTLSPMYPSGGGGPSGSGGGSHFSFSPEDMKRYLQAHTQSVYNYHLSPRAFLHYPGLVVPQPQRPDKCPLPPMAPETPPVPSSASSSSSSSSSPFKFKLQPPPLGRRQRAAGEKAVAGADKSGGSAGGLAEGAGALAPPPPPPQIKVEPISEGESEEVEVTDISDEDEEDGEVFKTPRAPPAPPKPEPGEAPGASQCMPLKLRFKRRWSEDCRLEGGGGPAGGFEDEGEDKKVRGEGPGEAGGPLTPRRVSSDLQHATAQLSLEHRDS
Put shortly:
as §1

For a further assay, the target named is T9, ETV3L (Homo sapiens, UniProt Q6ZN32 1-361).
T9 sequence: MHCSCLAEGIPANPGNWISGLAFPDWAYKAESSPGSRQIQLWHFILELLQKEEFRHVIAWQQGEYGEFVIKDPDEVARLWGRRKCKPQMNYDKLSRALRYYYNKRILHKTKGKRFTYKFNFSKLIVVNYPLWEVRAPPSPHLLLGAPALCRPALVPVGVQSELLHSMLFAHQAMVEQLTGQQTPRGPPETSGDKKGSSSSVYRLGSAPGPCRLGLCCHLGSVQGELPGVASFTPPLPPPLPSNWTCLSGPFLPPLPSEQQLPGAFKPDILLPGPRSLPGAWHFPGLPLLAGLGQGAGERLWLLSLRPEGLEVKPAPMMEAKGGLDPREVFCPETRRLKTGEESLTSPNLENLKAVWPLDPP
Put shortly: as §1

For another assay, the target named is T10, ETS2 (Homo sapiens, UniProt P15036 1-469).
T10 sequence: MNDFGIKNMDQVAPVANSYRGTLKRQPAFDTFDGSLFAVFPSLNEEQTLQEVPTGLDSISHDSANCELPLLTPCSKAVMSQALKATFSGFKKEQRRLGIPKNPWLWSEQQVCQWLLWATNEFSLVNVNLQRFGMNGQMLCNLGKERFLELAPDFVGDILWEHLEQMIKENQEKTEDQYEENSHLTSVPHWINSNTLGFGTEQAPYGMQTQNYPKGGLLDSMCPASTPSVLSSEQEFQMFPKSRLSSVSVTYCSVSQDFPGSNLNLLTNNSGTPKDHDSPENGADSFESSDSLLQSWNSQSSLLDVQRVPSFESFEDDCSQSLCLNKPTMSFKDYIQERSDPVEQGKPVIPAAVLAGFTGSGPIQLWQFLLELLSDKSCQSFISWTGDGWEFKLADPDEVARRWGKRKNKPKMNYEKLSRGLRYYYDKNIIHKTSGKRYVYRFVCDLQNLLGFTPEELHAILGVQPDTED
Put shortly: as §1

For a further assay, the target named is T11, ELF5 (Homo sapiens, UniProt Q9UKW6-2 1-255).
T11 sequence: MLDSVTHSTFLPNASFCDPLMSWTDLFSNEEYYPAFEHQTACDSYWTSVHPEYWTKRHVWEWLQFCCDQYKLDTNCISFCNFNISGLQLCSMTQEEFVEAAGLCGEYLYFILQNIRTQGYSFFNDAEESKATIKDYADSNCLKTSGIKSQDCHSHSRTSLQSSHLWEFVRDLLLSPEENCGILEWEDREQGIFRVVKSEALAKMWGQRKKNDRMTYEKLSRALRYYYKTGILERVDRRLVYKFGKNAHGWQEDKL
Put shortly:
as §1

Another assay has as its target T12, ETV3 (Homo sapiens, UniProt P41162-2 1-143).
T12 sequence: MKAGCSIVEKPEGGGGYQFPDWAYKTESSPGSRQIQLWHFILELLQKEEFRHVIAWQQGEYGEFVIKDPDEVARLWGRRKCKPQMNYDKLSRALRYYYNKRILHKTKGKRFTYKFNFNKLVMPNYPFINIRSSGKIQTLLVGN
Put shortly:
as §1

The target of a further assay is ETV6 (Homo sapiens, UniProt P41212 1-452). The procedure, abridged: as §1
Chain of ETV6 (P41212 whole entry): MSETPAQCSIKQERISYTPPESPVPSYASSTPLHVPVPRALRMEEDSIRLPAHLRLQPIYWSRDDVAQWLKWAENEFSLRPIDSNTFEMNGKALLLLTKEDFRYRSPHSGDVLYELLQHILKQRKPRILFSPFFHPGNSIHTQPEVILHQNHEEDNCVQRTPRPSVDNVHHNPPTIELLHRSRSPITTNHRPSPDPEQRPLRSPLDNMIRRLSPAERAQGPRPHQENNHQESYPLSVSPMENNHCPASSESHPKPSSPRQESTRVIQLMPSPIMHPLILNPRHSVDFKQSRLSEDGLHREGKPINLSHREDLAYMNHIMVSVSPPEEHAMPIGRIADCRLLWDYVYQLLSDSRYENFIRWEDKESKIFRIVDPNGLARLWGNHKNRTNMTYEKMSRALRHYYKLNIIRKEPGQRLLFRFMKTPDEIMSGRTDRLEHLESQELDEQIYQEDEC

Chain of ELF4 (Q99607 whole entry): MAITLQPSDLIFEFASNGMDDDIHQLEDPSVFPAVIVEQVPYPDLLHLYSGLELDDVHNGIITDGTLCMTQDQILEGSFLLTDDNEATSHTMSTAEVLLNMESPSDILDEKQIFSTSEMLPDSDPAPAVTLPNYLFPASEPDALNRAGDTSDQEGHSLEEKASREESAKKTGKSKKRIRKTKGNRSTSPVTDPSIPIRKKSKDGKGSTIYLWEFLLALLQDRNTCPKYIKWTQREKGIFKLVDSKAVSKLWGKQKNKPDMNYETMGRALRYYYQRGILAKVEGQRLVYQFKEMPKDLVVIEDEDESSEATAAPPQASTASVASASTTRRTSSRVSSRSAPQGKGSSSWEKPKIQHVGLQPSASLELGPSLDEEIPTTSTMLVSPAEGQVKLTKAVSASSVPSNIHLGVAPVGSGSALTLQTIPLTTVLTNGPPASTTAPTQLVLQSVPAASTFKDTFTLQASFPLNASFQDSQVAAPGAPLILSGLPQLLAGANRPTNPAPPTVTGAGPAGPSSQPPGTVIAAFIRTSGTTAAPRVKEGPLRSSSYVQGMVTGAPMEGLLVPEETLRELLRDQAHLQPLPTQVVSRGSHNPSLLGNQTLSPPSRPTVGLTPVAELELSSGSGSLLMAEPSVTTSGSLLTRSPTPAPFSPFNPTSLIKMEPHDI
Chain of SPIB (Q01892 whole entry): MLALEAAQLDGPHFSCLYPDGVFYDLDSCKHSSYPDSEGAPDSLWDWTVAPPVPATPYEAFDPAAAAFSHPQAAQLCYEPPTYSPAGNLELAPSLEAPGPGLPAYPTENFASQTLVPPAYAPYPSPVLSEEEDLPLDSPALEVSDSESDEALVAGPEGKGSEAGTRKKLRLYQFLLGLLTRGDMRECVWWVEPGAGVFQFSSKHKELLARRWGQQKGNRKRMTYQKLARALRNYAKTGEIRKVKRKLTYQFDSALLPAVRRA
Chain of ELF1 (P32519 whole entry): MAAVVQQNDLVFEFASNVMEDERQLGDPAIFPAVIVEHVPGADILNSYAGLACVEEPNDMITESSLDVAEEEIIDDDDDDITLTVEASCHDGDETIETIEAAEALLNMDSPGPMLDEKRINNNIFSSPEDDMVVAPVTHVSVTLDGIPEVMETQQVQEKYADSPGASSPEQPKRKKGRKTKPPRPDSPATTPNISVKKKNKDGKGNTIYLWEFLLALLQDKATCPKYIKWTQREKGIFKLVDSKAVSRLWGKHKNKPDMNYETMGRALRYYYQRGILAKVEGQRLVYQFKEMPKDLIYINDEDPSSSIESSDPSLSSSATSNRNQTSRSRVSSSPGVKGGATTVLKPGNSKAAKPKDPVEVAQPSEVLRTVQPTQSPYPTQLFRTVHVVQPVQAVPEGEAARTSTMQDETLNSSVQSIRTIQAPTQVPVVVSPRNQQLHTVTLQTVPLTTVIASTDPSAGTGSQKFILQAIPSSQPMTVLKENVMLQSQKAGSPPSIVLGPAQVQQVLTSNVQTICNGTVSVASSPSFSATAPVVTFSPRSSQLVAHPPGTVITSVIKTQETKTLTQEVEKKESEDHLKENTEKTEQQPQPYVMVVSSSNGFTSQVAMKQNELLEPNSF
Chain of ETV1 (P50549 whole entry): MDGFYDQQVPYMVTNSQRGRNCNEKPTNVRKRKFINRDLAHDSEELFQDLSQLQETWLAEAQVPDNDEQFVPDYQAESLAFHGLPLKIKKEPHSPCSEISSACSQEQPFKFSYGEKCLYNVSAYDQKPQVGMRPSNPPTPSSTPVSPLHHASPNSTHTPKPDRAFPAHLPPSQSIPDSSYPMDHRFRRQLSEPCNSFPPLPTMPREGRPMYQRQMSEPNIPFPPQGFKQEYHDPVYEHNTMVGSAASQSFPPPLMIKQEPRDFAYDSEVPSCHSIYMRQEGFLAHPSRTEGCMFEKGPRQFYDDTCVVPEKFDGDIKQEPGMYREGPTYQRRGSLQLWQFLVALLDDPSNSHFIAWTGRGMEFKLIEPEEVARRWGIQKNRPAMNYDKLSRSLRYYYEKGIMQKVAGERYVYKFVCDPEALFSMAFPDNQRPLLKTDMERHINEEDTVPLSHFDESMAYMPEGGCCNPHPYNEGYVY
Chain of ETV5 (P41161 whole entry): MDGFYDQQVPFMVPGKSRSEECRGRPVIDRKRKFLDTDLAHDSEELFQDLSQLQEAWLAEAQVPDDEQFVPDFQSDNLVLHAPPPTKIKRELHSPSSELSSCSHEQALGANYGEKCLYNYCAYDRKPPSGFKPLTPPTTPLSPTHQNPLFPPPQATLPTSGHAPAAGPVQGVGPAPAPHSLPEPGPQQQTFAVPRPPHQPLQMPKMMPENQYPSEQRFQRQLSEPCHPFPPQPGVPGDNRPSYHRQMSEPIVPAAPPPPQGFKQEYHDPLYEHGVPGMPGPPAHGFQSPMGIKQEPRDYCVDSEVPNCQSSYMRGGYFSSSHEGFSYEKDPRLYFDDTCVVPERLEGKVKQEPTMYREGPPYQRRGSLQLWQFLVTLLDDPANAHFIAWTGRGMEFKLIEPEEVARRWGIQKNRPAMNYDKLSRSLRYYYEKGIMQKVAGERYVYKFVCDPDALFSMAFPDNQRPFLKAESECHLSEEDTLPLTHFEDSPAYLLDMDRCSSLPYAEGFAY

On to TGATAC, for which the binding signal with FLI1 was 1.13 fold enrichment (6-mer frequency, TF over GST control); with ELK1 it was 1.17 fold enrichment (6-mer frequency, TF over GST control); in the assay with GABPA, 1.16 fold enrichment (6-mer frequency, TF over GST control); with ERG, 1.13 fold enrichment (6-mer frequency, TF over GST control); in the assay with ELF1 it was 1.14 fold enrichment (6-mer frequency, TF over GST control); with EHF, 1.11 fold enrichment (6-mer frequency, TF over GST control). Moreover, the binding signal with SPI1 is 1.19 fold enrichment (6-mer frequency, TF over GST control); with SPIB it was 1.12 fold enrichment (6-mer frequency, TF over GST control); with ELK3 it was 1.08 fold enrichment (6-mer frequency, TF over GST control); in the assay with FEV it was 1.21 fold enrichment (6-mer frequency, TF over GST control); with ETV5, 1.1 fold enrichment (6-mer frequency, TF over GST control); with ELF4, 1.13 fold enrichment (6-mer frequency, TF over GST control). The binding signal with ETV1 is 1.08 fold enrichment (6-mer frequency, TF over GST control); with ERF, 1.13 fold enrichment (6-mer frequency, TF over GST control); in the assay with ETV3L, 1.07 fold enrichment (6-mer frequency, TF over GST control); in the assay with ETS2 it was 1.1 fold enrichment (6-mer frequency, TF over GST control); with ELF5, 1.1 fold enrichment (6-mer frequency, TF over GST control); with ETV3, 1.1 fold enrichment (6-mer frequency, TF over GST control). Besides, in the assay with ETV6, the binding signal is 1.1 fold enrichment (6-mer frequency, TF over GST control).

The values are drawn from PMC7862700, “An all-to-all approach to the identification of sequence-specific readers for epigenetic DNA modifications on cytosine”.
